Where “and” joins values, the source holds several entries; their conditions need not be identical. Equal entries are not always repeated. Some compounds were tested as several samples or in several runs, with calls that do not always agree. Calls of active or inactive are those of the source. How the source made its calls: active means hit-call score of the fitted dose curve at least 0.9, where 1 is the maximum; inconclusive means response in the unintended direction; inactive means score below 0.9.
tested on: rat CYP2B1, gene 24300; experiment: NVS_ADME_rCYP2B1: NovaScreen (NVS) CYP450-related Enzyme Activity (ADME) Assay for rat CYP2B1 (AID 2283117)
Procedure: NVS_ADME_rCYP2B1 is a biochemical, single-readout assay that uses extracted gene-proteins in a cell-free assay. Measurements were taken 0.75 hour after chemical dosing in a 96-well plate.NVS_ADME_rCYP2B1 is one of one assay component(s) measured or calculated from the NVS_ADME_rCYP2B1 assay. It is designed to make measurements of enzyme activity, a form of enzyme reporter, as detected with fluorescence intensity signals by Fluorescence technology.Data from the assay component NVS_ADME_rCYP2B1 was analyzed into 1 assay endpoint. This assay endpoint, NVS_ADME_rCYP2B1, was analyzed in the positive analysis fitting direction relative to Acetonitrile as the negative control and baseline of activity. Using a type of enzyme reporter, loss-of-signal activity can be used to understand changes in the enzymatic activity as they relate to the gene Cyp2b1. Furthermore, this assay endpoint can be referred to as a primary readout, because this assay has produced multiple assay endpoints where this one serves a enzymatic activity function. To generalize the intended target to other relatable targets, this assay endpoint is annotated to the cyp intended target family, where the subfamily is xenobiotic metabolism.
Binding assays used specific radioligands (tritiated, iodinated) with non-radioactive competitive displacement ligands in agonist or antagonist protocols (as indicated) and various reference compounds and inhibitors to titrate specific binding to receptors and transporters. Most enzyme assays (CYPs, kinases, phosphatases, proteases, HDACs) used recombinant protein and specific substrates (fluorescence mostly, some colorimetric and radioactive) and inhibitors, followed by a biochemical separation of substrate and product. All assays for the biochemical HTS were initially run in duplicate at a single concentration (10 uM for CYP450 assays and 25 uM for all others). Assay-chemical combinations meeting a pre-defined threshold (e.g., 30% inhibition and other criteria defined below) were then run in singleton concentration-response format with maximum concentration of 20 uM for CYPs and 50 uM for all others. Each assay was run with positive and negative controls, and concurrent controls on every plate. The follow-up (secondary) screen tested active chemical-pairs in concentration series, as well as a few additional assays not tested in the primary screen, some selected negative inactives, and several cases re-run in the concentration series for confirmatory purposes.

Row | SMILES | AC50 | outcome
1 | CN(C)C(=S)SSC(=S)N(C)C | 2.11 µM (active) | 
2 | CCNc1nc(Cl)nc(NC(C)C)n1 |  | inactive
3 | CCOC(=O)CC(SP(=S)(OC)OC)C(=O)OCC (centres undefined) | 3.83 µM (active) | 
4 | CC1COC(Cn2cncn2)(c2ccc(Oc3ccc(Cl)cc3)cc2Cl)O1 (centres undefined) | 0.552 µM (active) | 
5 | O=C(Nc1ccccc1)Nc1ccnc(Cl)c1 | 6.41 µM (active) | 
6 | CCCN(CCC)c1c([N+](=O)[O-])cc(S(N)(=O)=O)cc1[N+](=O)[O-] | 7.63 µM (active) | 
7 | CCON=C(CC)C1=C(O)CC(c2c(C)cc(C)cc2C)CC1=O (centres undefined) |  | inactive
8 | CCCC1COC(Cn2cncn2)(c2ccc(Cl)cc2Cl)O1 (centres undefined) | 799 nM (active) and 409 nM (active) | 
9 | COc1ccc(C(c2ccc(OC)cc2)C(Cl)(Cl)Cl)cc1 |  | inactive
10 | CCCCOC(=O)c1ccccc1C(=O)OCCCC | 2.31 µM (active) | inactive
11 | N#CC(CCc1ccc(Cl)cc1)(Cn1cncn1)c1ccccc1 (centres undefined) | 0.0692 µM (active) | 
12 | OC(c1ccc(Cl)cc1)(c1cncnc1)c1ccccc1Cl (centres undefined) | 1.17 µM (active) | 
13 | CCOP(=S)(OCC)SCn1c(=O)oc2cc(Cl)ccc21 | 0.708 µM (active) | 

From PubChem BioAssay (EPA / NIEHS)
